{"source": "PubChem BioAssay AID720504", "about": "(National Center for Advancing Translational Sciences (NCATS), 2013)", "note": "Screen size: about 360,000 compounds; about 10,000 (2.8%) were called active. About 4% were inconclusive and are not listed. Many of the other results were omitted from the sample, so actives are more common in it than they were. A number with no mark means an inactive call. Calls come from the whole dose curve; as a rule, active = well fitted inhibition curve with a large enough effect; inconclusive = small, poorly fitted or top-dose-only effect; inactive = flat fitted curve, though single readings scatter."}
{"biological_target": "Serine/threonine-protein kinase PLK1 (Homo sapiens) (UniProt P53350)", "sequence (P53350 whole entry, looked up, the tested form may be a part)": "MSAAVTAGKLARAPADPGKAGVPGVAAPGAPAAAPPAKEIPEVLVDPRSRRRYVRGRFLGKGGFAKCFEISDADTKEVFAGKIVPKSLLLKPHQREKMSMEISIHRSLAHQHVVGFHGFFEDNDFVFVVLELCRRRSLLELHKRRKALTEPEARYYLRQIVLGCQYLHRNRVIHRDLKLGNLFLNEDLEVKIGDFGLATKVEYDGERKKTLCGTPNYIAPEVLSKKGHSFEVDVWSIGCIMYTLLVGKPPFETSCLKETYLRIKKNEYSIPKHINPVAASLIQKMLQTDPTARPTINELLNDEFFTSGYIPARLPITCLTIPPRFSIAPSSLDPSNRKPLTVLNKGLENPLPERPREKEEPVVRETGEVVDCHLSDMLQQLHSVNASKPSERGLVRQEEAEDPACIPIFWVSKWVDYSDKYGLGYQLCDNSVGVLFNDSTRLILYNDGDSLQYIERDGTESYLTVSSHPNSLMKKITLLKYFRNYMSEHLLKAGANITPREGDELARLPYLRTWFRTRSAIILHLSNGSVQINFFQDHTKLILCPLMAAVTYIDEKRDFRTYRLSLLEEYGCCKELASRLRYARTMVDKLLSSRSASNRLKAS", "assay": "qHTS for Inhibitors of PLK1-PDB (polo-like kinase 1 - polo-box domain): Primary Screen; note: nearly all actives have a fitted effect of over 65% in size; note: potency is the fitted concentration of half-maximal effect; for max response, negative = inhibition: series mostly up to about 57 µM; % is set by controls: 0 for no effect and ±100 for the full control effect", "settings": "Plk1 PBD binding of FITC phosphopeptide, fluorescence polarization", "units": {"max response, negative = inhibition": "%"}}
{"compound": "COc1ccc2c(c1)CCCO[C@]21O[C@H](CCO)C[C@H](O)[C@H]1O", "max response, negative = inhibition": -7.9}
{"compound": "CCCC(=O)N1CCC1(C)C(=O)NS(=O)(=O)c1ccc(Cl)cc1", "note": "(stereo not given)", "max response, negative = inhibition": -0.638}
{"compound": "COC(=O)C(Cc1c[nH]c2ccccc12)NC(=O)CCNC(=O)c1ccco1", "note": "(stereo not given)", "max response, negative = inhibition": 3.99}
{"compound": "CCn1c(CC(=O)Nc2ccc(C)cc2)nnc1SCC(=O)Nc1nc(C)cs1", "Potency": "26.7 µM (active)"}
{"compound": "O=C(O)CCCC(=O)N1N=C(c2ccco2)CC1c1ccco1", "note": "(stereo not given)", "max response, negative = inhibition": -14}
{"compound": "Cc1ccccc1-c1n[nH]c(=S)n1/N=C/c1ccc(-c2ccccc2Br)o1", "max response, negative = inhibition": -17.2}
{"compound": "O=C(/C=C/c1cc2c(cc1Br)OCO2)NCc1ccc(Cl)cc1", "max response, negative = inhibition": -5.95}
{"compound": "CC(Sc1nnc(COc2ccccc2)n1-c1ccccc1)C(=O)O", "note": "(stereo not given)", "max response, negative = inhibition": -5.44}
{"compound": "O=C(Oc1ccc(C(=S)N2CCOCC2)cc1)c1ccc(F)cc1", "Potency": "21.2 µM (active)"}
{"compound": "CC(O)(c1cccc(F)c1)c1nc(-c2ccc3c(c2)OCO3)cs1", "note": "(stereo not given)", "max response, negative = inhibition": -0.065}
{"compound": "COC(=O)Cc1c(-c2[nH]c3ccccc3c2CC(=O)OC)[nH]c2ccccc12", "max response, negative = inhibition": 0.279}
{"compound": "Cc1ccc(Cc2c(-c3ccco3)nc3ccc(Cl)cn23)cc1", "Potency": "21.2 µM (active)"}
{"compound": "O=S(=O)(NC1CC1)c1ccc(Cl)cc1", "max response, negative = inhibition": -11.6}
{"compound": "COc1ccc([C@H]2CC(=O)C[C@@H](CCn3cc(CC4CCCC4)nn3)O2)cc1", "max response, negative = inhibition": 2.62}
{"compound": "Cc1ccc(-c2nn(-c3ccccc3)cc2/C=C2\\SC(=S)N(CCCCCC(=O)O)C2=O)o1", "max response, negative = inhibition": 165}
{"compound": "COC(=O)C1=C(N)Oc2cc(C)[nH]c(=O)c2C1c1ccc(Cl)cc1", "note": "(stereo not given)", "Potency": "23.8 µM (active)"}
{"compound": "O=C(C[C@H]1CC[C@H]2[C@@H](COC[C@H](O)CN2C(=O)c2ccccn2)O1)N1CCN(c2ccccc2)CC1", "max response, negative = inhibition": -2.29}
{"compound": "Cn1nnnc1NCc1ccc(Cl)c(Cl)c1", "max response, negative = inhibition": -14}
{"compound": "COC(=O)[C@]12CCCCC=C1N(Cc1ccc(Cl)cc1Cl)C(=O)[C@H](CC(=O)NCc1cccc3ccccc13)C2", "max response, negative = inhibition": -11}
{"compound": "C=CCC[C@@H](CCCCC)OC(=O)/C=C/[C@@H](O)[C@H](O)C[C@H](O)CC=C", "max response, negative = inhibition": -3.6}
{"compound": "Cc1ccc(S(=O)(=O)N[C@H]2CCC[C@@H]2O)cc1", "max response, negative = inhibition": -13.6}
{"compound": "O=C(NN=Cc1ccc([N+](=O)[O-])cc1)C1CC1", "max response, negative = inhibition": -0.264}
{"compound": "Cc1ccc(-n2c(C)cc(C(=O)CSc3nnc4ccccn34)c2C)cc1", "max response, negative = inhibition": -3.52}
{"compound": "CCCCOC(=O)CNc1nnc(SCC(=O)OCC)[nH]c1=O", "Potency": "13.4 µM (active)"}
{"compound": "Cc1ccc2nc(N3C(=O)C(O)=C(C(=O)c4ccco4)C3c3cccc(O)c3)sc2c1", "note": "(stereo not given)", "Potency": "18.9 µM (active)"}
{"compound": "Oc1cccc2ccc(/C=C/c3ccc(Br)s3)nc12", "max response, negative = inhibition": -8.23}
{"compound": "C[C@H]1CN([C@@H](C)CO)S(=O)(=O)c2ccc(-c3cccc(F)c3)cc2O[C@@H]1CN(C)C", "max response, negative = inhibition": 2.78}
{"compound": "CCCCCn1nnnc1C1c2ccccc2C(=O)N1Cc1ccco1", "note": "(stereo not given)", "max response, negative = inhibition": -6.84}
{"compound": "O=C(CSc1ccccc1)Nc1cccc(S(=O)(=O)N2CCOCC2)c1", "Potency": "23.8 µM (active)"}
{"compound": "CCOc1ccc(C2/C(=C(/O)c3ccc4c(c3)CC(C)O4)C(=O)C(=O)N2CCCn2ccnc2)cc1", "note": "(stereo not given)", "max response, negative = inhibition": -16.9}
{"compound": "COc1ccc(C(=O)Nc2ccc(F)cc2F)cc1", "max response, negative = inhibition": -1.72}
{"compound": "Cc1ccc(S(=O)(=O)N2C[C@H]3C(=O)C[C@@H](c4cccc5ccccc45)N(S(=O)(=O)c4ccc(C)cc4)[C@H]3C[C@H]2c2ccc(Cl)cc2)cc1", "max response, negative = inhibition": -18.3}
{"compound": "CCOC(=O)[C@]12CCCC=C1N(Cc1ccc3c(c1)OCO3)C(=O)[C@H](CC(=O)N1CCN(C(=O)c3ccco3)CC1)C2", "max response, negative = inhibition": -17.4}
{"compound": "Cc1ccc(-n2c(Cc3cccs3)nnc2SCC(=O)OC(C)C)cc1", "max response, negative = inhibition": -2.98}
{"compound": "O=C(Nc1nccs1)C1CCCN1S(=O)(=O)c1cccc2cccnc12", "note": "(stereo not given)", "Potency": "26.7 µM (active)"}
{"compound": "CN(C)S(=O)(=O)c1ccc2oc(SCC(=O)Nc3ccccc3F)nc2c1", "max response, negative = inhibition": -21.2}
{"compound": "CSc1ccc(CNC(=O)C2(C)CCCN2C)cc1", "note": "(stereo not given)", "max response, negative = inhibition": -4.46}
{"compound": "CCc1ccccc1NC(=O)CN1CCN(C(=O)c2cc(C3CC3)nn2-c2ccccc2)CC1", "max response, negative = inhibition": 7.48}
{"compound": "COc1cccc(NC(=O)CCNS(=O)(=O)c2ccc3c(c2)oc(=O)n3C)c1", "max response, negative = inhibition": -5.8}
{"compound": "CCc1ccccc1OCC(=O)Nc1ccc2c(c1)OCCO2", "max response, negative = inhibition": -10.4}
{"compound": "C[C@H](NC(=O)CC[C@H]1O[C@@H](n2ccc(=O)[nH]c2=O)[C@H](O)[C@@H]1O)c1cccc2ccccc12", "max response, negative = inhibition": -3.83}
{"compound": "C[C@H]1CN([C@@H](C)CO)C(=O)CCCn2nncc2CO[C@@H]1CN(C)S(=O)(=O)c1cccc(C#N)c1", "max response, negative = inhibition": -7.11}
{"compound": "O=C(COC(=O)/C=C/c1ccc(Cl)cc1)NC1CCS(=O)(=O)C1", "note": "(stereo not given)", "max response, negative = inhibition": 3.25}
{"compound": "N#Cc1c(C(F)(F)F)cc(-c2ccc(Cl)cc2)nc1SCC(=O)O", "max response, negative = inhibition": -8.73}
{"compound": "CC1(C(=O)NCc2ccccc2)CSCC(=O)N1CCCn1ccnc1", "note": "(stereo not given)", "max response, negative = inhibition": -0.172}
{"compound": "CNC(=O)c1ccc(CN(C)C(=O)c2cc(C3CC3)nc3c2cnn3C(C)C)cc1", "max response, negative = inhibition": -13.7}
{"compound": "Cc1nnc(SCC(=O)Nc2cccc(N)c2)n1-c1ccccc1", "Potency": "26.7 µM (active)"}
{"compound": "COc1ccc(OCc2n[nH]c(=S)n2N)cc1", "Potency": "3.77 µM (active)"}
{"compound": "c1cc(-c2nn[nH]n2)ccc1CN1CCCCC1", "max response, negative = inhibition": -9.14}
{"compound": "Cn1cc(CNC(=O)c2ccc(OC3CCN(Cc4ccccn4)CC3)cc2)cn1", "max response, negative = inhibition": -5.74}
{"compound": "O=[N+]([O-])c1ccc(CN2CC(N3CC=CC3)CS2(=O)=O)cc1", "note": "(stereo not given)", "max response, negative = inhibition": -4.83}
{"compound": "CC(=O)N=c1ncn(CC(COC(C)=O)OC(C)=O)c2nc[nH]c12", "note": "(stereo not given)", "max response, negative = inhibition": -2.18}
{"compound": "CN(C)c1ccnc2sc(C(=O)c3ccccc3)c(N)c12", "Potency": "29.9 µM (active)"}
{"compound": "CN(C)C(=O)c1cccc(-c2cnc3c(NC=O)cc(-c4ccc(C(=O)N5CCOCC5)cc4)cn23)c1", "max response, negative = inhibition": -14.7}
{"compound": "COc1ccc(NC(=O)C2Cc3c(-c4ccc5c(c4)OCO5)ccnc3O2)cn1", "note": "(stereo not given)", "max response, negative = inhibition": -5.75}
